# Screening data deposited in PubChem BioAssay by University of Kansas High Throughput Screening Laboratory.
# Only a selection was taken, and hits are over-represented in it overall.
# Pf apPOL inh = Pf-apPOL DNA polymerase inhibition | Recombinant Pf-apPOL, molecular beacon fluorescence, 1.5 h | inhibition, % at 10 µM | 210,000 compounds, 0.25% hits
# mHTT-CaM PPI inh = mHTT-calmodulin interaction abrogation | AlphaScreen His-mHTT/GST-CaM binding, luminescence | inhibition, % at 15 µM | 190,000 compounds, 3.6% hits | AID 1671202;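 also: 0% = both proteins with DMSO and 100% = one protein alone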
# Active calls of the source: *; . = not tested or not shown. Rule as the data show it: active = inhibition above about 50%; inactive = the rest.
SMILES,Pf apPOL inh,mHTT-CaM PPI inh
CCN(CC)c1ccc(CN2CCN(c3ccccc3)CC2)cc1,0,51*
O=c1oc2cc([N+](=O)[O-])c(O)c([N+](=O)[O-])c2s1,-4,68*
COc1ccc(/C=C/[N+](=O)[O-])cc1Br,-2,67*
O=C1NC(=S)NC(=O)C1=Cc1c(Cl)cccc1Cl,32,.
Cc1ccc2cccc(OC(=O)N(C)c3ccccc3)c2n1,2,-7
COc1cc2c(cc1OC)C1c3cc([N+](=O)[O-])ccc3Oc3cc(C#N)c(C#N)cc3N1CC2 (configuration not stated),-2,13
COc1ccccc1N1CCN(Cc2ccc(O)cc2)CC1,-3,-3
COc1cccc(CN2CCN(c3ccc(Cl)cc3)CC2)c1OC,-12,2
CN(C)C1CN(C(=O)Cc2cccnc2)CCC1(O)c1ccccc1 (configuration not stated),-1,2
COc1cc(C2C(C#N)=C(N)Oc3c2c(=O)oc2ccccc32)cc(OC)c1OC (configuration not stated),-4,-1
COc1ccc(OC)c(CN2CCN(c3ccc(F)cc3)CC2)c1,2,19
COc1ccc2c(c1)C1(CCN(S(=O)(=O)c3ccc(F)cc3F)C1)C(=O)N2C (configuration not stated),-5,-4
COCCN1CCC(N2CCCN(C(=O)Cc3cccc(C)c3)CC2)C1=O (configuration not stated),0,11
Cc1cccc(N2CCN(Cc3ccc(N(C)C)cc3)CC2)c1C,-14,67*
CN(C)c1ccc(/C=C/[N+](=O)[O-])cc1Br,3,21
CCN(CC)C(=O)c1ccc(NC(=O)c2ncn[nH]2)cc1,1,21
O=C(Cc1cccs1)N1CCCN(C2CCN(Cc3ccc(F)cc3)C2=O)CC1 (configuration not stated),0,60*
COc1ccc(C=C2Oc3c(ccc(OC(=O)N(C)C)c3C)C2=O)cc1OC,-2,7
Cc1cccc(NC(c2ccc(N(C)C)cc2)c2ccc3ccc(C)nc3c2O)n1 (configuration not stated),-4,100*
CN(Cc1ccccc1)C(=C(Cl)Cl)/C(=C1\NCCN1Cc1ccc(Cl)nc1)[N+](=O)[O-],-5,65*
O=[N+]([O-])c1ccc(N2CCNCC2)cc1NCCc1ccccc1,-3,91*
COCCN1CCC(N2CCCN(C(=O)Cc3cccc(Cl)c3)CC2)C1=O (configuration not stated),0,15
NC1CCOC1=O (configuration not stated),-15,.
COc1ccccc1N1CCN(C(=O)C(O)(c2ccccc2)c2ccccc2)CC1,-13,82*
Brc1ccc(CN2CCN(c3ccccc3)CC2)cc1,-6,1
SMILES,Pf apPOL inh,mHTT-CaM PPI inh
O=C(CN1C(=O)CN=C(c2ccccc2)c2cc(Cl)ccc21)Nc1ccccc1C(F)(F)F,-6,26
Brc1cccc(C2CC(c3cccnc3)Nc3nnnn32)c1 (configuration not stated),9,-3
COCCN1CCC(N2CCCN(C(=O)COc3ccccc3C)CC2)C1=O (configuration not stated),-4,6
COc1cccc(CN2CCN(c3ccc(F)cc3)CC2)c1OC,58*,6
O=C(Nc1ncc([N+](=O)[O-])s1)c1cccn(Cc2ccc(Cl)cc2Cl)c1=O,6,-4
O=C(O)CNC(=O)c1cccnc1,-9,.
c1ccc2c(CCNC3C4CC5CC(C4)CC3C5)c[nH]c2c1 (configuration not stated),0,2
OC(c1ccccc1)(c1ccccc1)[C@@H]1CCCN1,.,-7
Cc1nccc2c1[nH]c1ccccc12,11,.
COc1nonc1OCCNCCNc1ccc([N+](=O)[O-])c2cccnc12,-3,24
CCOc1ccccc1N1CCN(Cc2ccc(F)c(Br)c2)CC1,-1,68*
Brc1ccc2c(c1)C1C=CCC1C(c1cccnc1)N2 (configuration not stated),-4,85*
CN(C)CCC(=O)c1ccc(Cl)c(Cl)c1,-2,100*
CCCSc1nc2ccccc2c(=O)n1-c1ccc(OC)cc1,1,-6
NCCc1csc2c1CCCC2,.,65*
O=c1oc2ccccc2c2c1C(c1ccc(O)cc1)c1c(c3ccccc3oc1=O)O2,69*,96*
CCN1CCN(C(=O)COc2ccc(C34CC5CC(CC(C5)C3)C4)cc2)CC1,-9,15
CN1CCN(Cc2ccc(Cl)nc2)/C1=C(/C(Cl)=C(Cl)Cl)[N+](=O)[O-],-5,7
COc1ccc(-c2coc3cc(OCCN4CC5CC(C4)c4cccc(=O)n4C5)ccc3c2=O)cc1 (configuration not stated),-63,-5
